High-throughput results (PubChem)
Most compounds without a hit are left out; they make up all but 4.9% or so of the library.
TIM10 inh: inhibits growth of TIM10 yeast strain. S. cerevisiae TIM10 strain growth, BacTiter-Glo luminescence, 24 h. inhibition, % at 10 µM. 330,000 tested, 1.4% active;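 active = inhibition of 40% or more at the single tested concentration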;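 also: wild-type TIM10 isogenic control strain grown at permissive 25 °C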
NLRP3 yeast inh: blocks the NALP3 inflammasome reconstituted in yeast | Yeast reconstituted NLRP3/ASC/caspase-1, beta-gal luminescence, 24 h | inhibition, % at 10 µM | 330,000 tested, 0.39% active | AID 2825;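 active = inhibition of 50% or more; inactive = inhibition below 50%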;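 also: plate controls were induced DMSO wells for no effect and uninduced yeast grown without galactose for full effect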
NALP1 inh: inhibitors of NALP1 inflammasome in yeast | S. cerevisiae NALP1/ASC/caspase-1 growth, X-gal OD620, 72 h | 280,000 tested, 0.61% active | inhibition, % at 10 µM; in the data active = inhibition mostly above about 24%, no sharp cut-off; inactive = mostly below about 32%
tim23-1 inh: inhibits growth of tim23-1 mutant yeast; S. cerevisiae tim23-1 growth, BacTiter-Glo luminescence, 24 h; AID 463212; 330,000 tested, 1.3% active; inhibition, % at 20 µM;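 active = growth inhibition of the mutant yeast at or above 50%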;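 also: temperature-sensitive mutant grown at 25 °C; plate controls were DMSO-treated mutant yeast for no effect and medium wells lacking yeast for full effect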
SKKanGAS inh: blocks kanamycin growth of S. pyogenes SKKanGAS strain; 300,000 tested, 1.3% active; inhibition, % at 7.5 µM; BacTiter-Glo, 6 h;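 active = mean replicate score, as percent of positive control median, at least 50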;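 also: strain carries kanamycin resistance gene driven by streptokinase promoter and grows in 40 µg/ml kanamycin; loss of luminescence reflects streptokinase promoter inhibition or plain growth inhibition; 0% = median of DMSO wells and 100% = positive control at its reference dose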
tim10-1 inh: growth inhibitors of tim10-1 mutant yeast; S. cerevisiae tim10-1 ts strain growth, BacTiter-Glo, 24 h; inhibition, % at 20 µM; 330,000 tested, 2.2% active; AID 463190;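 active = inhibition of at least 40%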;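 also: mutant grown at 25 °C; 0% = DMSO wells with yeast and 100% = wells holding no yeast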
tim23-1 confirm: tim23-1 yeast growth inhibition, confirmed | shares compounds with tim23-1 inh | S. cerevisiae tim23-1 growth, BacTiter-Glo luminescence, 24 h | inhibition, % at 20 µM | 4,400 tested, 83% active | AID 463218;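 active = inhibition above about 39% in either of two replicate wells at 20 µM, limit read from the data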;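 also: temperature-sensitive tim23-1 mutant grown at 25 °C; 0% = DMSO wells with yeast and 100% = medium wells without yeast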
Active calls of the source: *; ? = inconclusive; . = not tested or not shown.

SMILES	TIM10 inh	NLRP3 yeast inh	NALP1 inh	tim23-1 inh	SKKanGAS inh	tim10-1 inh	tim23-1 confirm
Oc1c(Br)cc(Br)cc1CNc1cnc2ccccc2c1	-3.3	29.7	15.9	71.6*	61.3*	38.0	64.8*
Cc1[nH][nH]c(=O)c1C(c1ccc(-c2cccc(C(=O)O)c2)o1)c1c(C)[nH][nH]c1=O	6.4	1.5	-17.5	11.6	6.9	7.7	.
CC(=O)Nc1ccc(/C=C/C(=O)c2ccc3c(c2)OCCO3)cc1	31.3	26.2	3.9	36.8	-2.8	33.0	.
COc1cc(SC)ccc1C(=O)Nc1cccc(S(=O)(=O)NC2=NCCC2)c1	13.2	7.8	.	13.4	.	14.5	.
N#Cc1c(NC(=O)C2CC2)sc2c1CCCCC2	28.0	13.6	25.8	51.0*	-8.5	34.8	44.5*
COC(=O)Nc1ccc(S(=O)(=O)N2CCCC(C(=O)NCC3CCCO3)C2)cc1 (configuration not stated)	0.8	14.1	.	11.1	.	6.9	.
CC1CC(C)CN(Cc2nc(N)nc(Nc3ccccc3)n2)C1 (configuration not stated)	-17.0	-0.6	17.1	-0.4	7.4	-15.6	.
COc1ccc(F)cc1S(=O)(=O)n1nc(C)cc1C	3.8	-18.4	-9.6	94.7*	-0.5	6.3	9.3
O=C(CCl)Nc1cccc(Oc2ccccc2)c1	14.3	-25.3	10.3	51.8*	12.9	13.5	33.3
COc1ccc(OC)c(CCNC(=O)Cn2cccc2C(=O)c2ccccc2C)c1	-7.6	-6.5	7.8	95.6*	-8.7	-14.6	29.1
CC(C)n1cc(NC(=O)c2cc(-c3ccccc3)on2)cn1	25.8	18.6	10.0	55.0*	0.2	21.4	53.5*
O=C(c1cc(-c2ccccc2Cl)nc2ccccc12)N1CCN(c2ccccn2)CC1	24.4	4.7	.	54.3*	.	17.5	44.1*
N#CC1=C(N)Oc2cc(O)c(Cl)cc2C1c1ccccc1F (configuration not stated)	10.9	-10.5	3.4	3.4	17.9	15.0	.
COc1ccc(NC(=O)CN2C(=O)C(=O)N(C3CCCC3)C2=O)c(OC)c1	-0.7	13.0	.	-8.3	.	-5.2	.
C[C@H]1CN(S(=O)(=O)c2ccc3c(c2)OCCO3)CCN1S(=O)(=O)c1c(F)cccc1F	21.5	2.7	.	50.9*	.	21.0	30.6
CN1CCSc2ccc(C(=O)NCc3cccc(Br)c3)cc21	28.5	11.4	3.3	53.1*	-0.4	37.3	50.3*
Cc1ccc(C(=O)CSc2nnnn2Cc2ccccc2)cc1C	16.2	11.7	.	50.5*	-4.0	22.0	49.0*
CCN(CC)C(=O)[C@H]1C[C@H](CC(=O)NCCC2=CCCCC2)C(=O)N2CCc3c([nH]c4ccc(Cl)cc34)[C@]12C	-1.1	.	.	58.4*	.	16.0	32.7
CN1CCN(c2nc(-c3ccccc3)cc(C(F)(F)F)n2)CC1	12.7	19.5	14.7	15.4	5.4	19.6	.
O=C(Nc1cc(-c2ccccc2)[nH]n1)c1ccccc1	32.4	28.0	.	52.0*	18.0	-46.9	56.2*
Oc1ccccc1N1CCN(CC(O)COC2CCCc3ccccc32)CC1 (configuration not stated)	9.8	23.1	15.0	9.4	-0.1	-16.8	.
CCc1ccccc1N1CC(C(=O)N2Cc3ccccc3CC2C(N)=O)CC1=O (configuration not stated)	0.0	13.1	.	-8.1	.	-3.5	.
O=C(Nc1cc(-c2ccccc2)[nH]n1)c1ccccc1F	12.9	45.6	.	50.9*	-4.5	-15.3	41.0*
c1ccc2[nH]c(CSc3nc4ccccc4o3)nc2c1	13.4	32.4	26.0	54.4*	1.9	-40.5	54.9*
O=C(CC1CC2CCC1C2)NCCc1ccc(Cl)cc1 (configuration not stated)	-4.3	36.6	21.8	14.8	-4.8	-9.4	.
SMILES	TIM10 inh	NLRP3 yeast inh	NALP1 inh	tim23-1 inh	SKKanGAS inh	tim10-1 inh	tim23-1 confirm
CC(C)C(C)N(Cc1ccc(C(=O)O)cc1)C(=O)c1ccc2ccccc2n1 (configuration not stated)	12.1	6.9	.	18.1	0.3	2.3	.
CC(=O)Oc1ccc(N(C(C)=O)S(=O)(=O)c2ccc(C)cc2C)c2ccccc12	2.2	22.6	1.6	37.4	2.0	16.5	.
Cc1cc(C(=O)COC(=O)c2ccc([N+](=O)[O-])o2)c(C)n1CC1CCCO1 (configuration not stated)	31.1	13.1	-3.0	54.2*	4.1	25.2	55.0*
COc1cccc(NC(=O)Cc2nnc(SCC(=O)NC3CCCC3)n2C)c1	-7.3	3.6	4.6	14.1	8.1	-19.6	.
O=C(NC(=S)NCc1ccc(Cl)cc1)c1ccco1	-4.4	21.5	.	50.6*	.	13.8	45.1*
CCOC(=O)CNC(=O)c1sc2ncnc(N3CCc4ccccc4C3)c2c1C	26.8	-2.7	32.1	50.8*	-6.1	35.3	36.5
COC(=O)c1ccsc1NC(=O)CSc1nnnn1Cc1ccccc1	10.7	20.9	-0.2	50.9*	.	34.9	37.5
CCc1nc(SCc2ccccn2)c2c(=O)n(C)c(=O)n(C)c2n1	-9.2	14.9	-8.5	55.5*	-9.9	21.9	49.9*
O=C(CN1C(=O)COc2ccccc21)NCCCN1CCN(c2ccccc2F)CC1	2.3	-1.7	22.0	-19.7	-5.4	-8.7	.
O=C(Nc1cccc(-c2nnc(-c3ccccc3)o2)c1)c1ccc(Br)o1	23.0	34.8	8.2	73.1*	?	20.9	62.6*
Cc1cc(C(F)(F)F)n2nc(C)c(-c3ccc(Cl)cc3)c2n1	-22.1	13.4	12.8	0.5	-1.4	14.5	.
Cc1ccc(C(=O)NNC(=S)NC(=O)COc2ccccc2)cc1	-1.1	13.8	-23.0	-28.2	33.4	-12.2	.
O=C(O)c1cccc2c1C(=O)c1cccc3snc-2c13	6.7	1.2	2.9	8.5	3.1	-12.0	.
CC12CN3CC(C)(CN(C1)C3c1ccc(Br)cc1O)C2 (configuration not stated)	12.3	7.9	1.7	51.4*	2.9	31.6	44.8*
COc1ccc(N=Cc2c(O)ccc3ccccc23)cc1	18.7	9.8	-18.5	56.8*	-5.9	35.0	57.4*
Cc1c(CCOC(=O)C23CC4CC(CC(C)(C4)C2)C3)sc[n+]1CC(=O)c1ccccc1	17.6	18.9	12.7	62.1*	11.5	5.1	17.6
O=c1oc(-c2cccs2)nc2ccc(Br)cc12	20.0	13.1	1.0	67.0*	26.0	37.8	38.2
Cc1cccc(C(=O)NNC(=O)c2ccc(Br)cc2)c1	-21.4	9.0	6.5	-9.4	2.5	-8.7	.
CC1CCCC(NC(=O)COC(=O)COc2ccc(C#N)cc2)C1C (configuration not stated)	2.9	0.1	.	18.7	.	18.1	.
C=CCN1C(=O)/C(=C/C(=O)OC)S/C1=N\NC(=O)c1ccccc1	21.9	9.2	-3.9	58.8*	-4.9	22.3	37.8*
CCN1CCN(C(=O)c2ccc(-c3nc4ccccc4s3)s2)CC1	11.6	8.3	7.9	12.9	-0.8	24.0	.
Cc1ccc(N2C(=O)CSC23C(=O)Nc2ccccc23)cc1 (configuration not stated)	8.8	1.0	-1.7	1.1	-1.6	13.8	.
Cc1ccc(C(=O)CCC(=O)Nc2cccc(C)c2)cc1	-13.6	34.2	14.6	-3.9	-3.4	-11.8	.
